# Data reported in PubChem BioAssay (NCI).
# About 83,000 compounds went through this panel and 20% of them were active in at least one assay; those are over-represented in the sample as a whole.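 Activity criterion: percent growth below 10, measured after cells in 96-well plates were exposed to a single compound concentration for 48 hours.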 A number with no mark means an inactive call. Calls of active or inactive are those of the source.
# What was measured:
# Assay in all cases: NCI-60 one-dose screen, 48 h (100 = growth as untreated, 0 = no growth, -100 = all killed)
# Conditions in all cases: 10 µM unless noted
# HT29 colon = tested on: HT29 colon
# SNB-75 CNS = tested on: SNB-75 CNS
# U251 CNS = tested on: U251 CNS
# PC-3 prostate = tested on: PC-3 prostate
# SK-MEL-5 melanoma = tested on: SK-MEL-5 melanoma
# UACC-62 melanoma = tested on: UACC-62 melanoma
# LOX IMVI melanoma = tested on: LOX IMVI melanoma
# SK-MEL-28 melanoma = tested on: SK-MEL-28 melanoma
# SK-MEL-2 melanoma = tested on: SK-MEL-2 melanoma
# EKVX NSCLC = tested on: EKVX NSCLC
# SN12C renal = tested on: SN12C renal
# UO-31 renal = tested on: UO-31 renal
# TK-10 renal = tested on: TK-10 renal
# ACHN renal = tested on: ACHN renal
# CAKI-1 renal = tested on: CAKI-1 renal
# A498 renal = tested on: A498 renal
# CCRF-CEM leukemia = tested on: CCRF-CEM leukemia
# MOLT-4 leukemia = tested on: MOLT-4 leukemia
# SR leukemia = tested on: SR leukemia
# SNB-19 CNS = tested on: SNB-19 CNS
Structure (SMILES),growth (HT29 colon),growth (SNB-75 CNS),growth (U251 CNS),growth (PC-3 prostate),growth (SK-MEL-5 melanoma),growth (UACC-62 melanoma),growth (LOX IMVI melanoma),growth (SK-MEL-28 melanoma),growth (SK-MEL-2 melanoma),growth (EKVX NSCLC),growth (SN12C renal),growth (UO-31 renal),growth (TK-10 renal),growth (ACHN renal),growth (CAKI-1 renal),growth (A498 renal),growth (CCRF-CEM leukemia),growth (MOLT-4 leukemia),growth (SR leukemia),growth (SNB-19 CNS)
COc1cc(Oc2cc(-c3cccnc3)ccc2NC(=O)Nc2ccc(F)cc2F)cc(OC)c1OC,105%,83.8%,92.2%,84.3%,92.6%,88.9%,107%,119%,112%,90.4%,102%,76.8%,116%,121%,94.3%,89.9%,97.3%,84.9%,97.4%,–
Clc1ccc2c(Nc3ccc4oc(NCCN5CCCC5)nc4c3)ccnc2c1,38.1%,79.8%,70.1%,79.9%,99.1%,94.2%,29.5%,89.6%,105%,104%,83.7%,66.2%,103%,98.2%,94.1%,90.6%,70.2%,66.6%,1.43% (active),–
COc1ccc(C(=O)Nc2nc(-c3ccc(Cl)cc3)cs2)cc1,114%,98.7%,–,98.3%,98.9%,–,–,101%,–,–,101%,89.4%,–,94.4%,96.7%,91.5%,104%,97.9%,105%,104%
O=c1[nH]c(Cl)nc2c1cnn2-c1ccccc1,64.4%,82.9%,100%,76.6%,96.5%,67.6%,71.7%,70.7%,103%,93.7%,97.4%,73.2%,102%,101%,61.6%,84.1%,40.9%,47.6%,32.1%,–
O=C(/C(=N/O)S(=O)(=O)c1ccccc1)c1cccs1,107%,92.6%,–,97.7%,–,104%,–,111%,–,–,101%,96.8%,89.5%,112%,103%,103%,98.5%,104%,85.9%,100%
COc1ccc2nc3cc(Cl)ccc3c(N3CCN(c4ccnc(Nc5ccc(F)cc5)n4)CC3)c2c1,83.3%,69.1%,–,67.3%,–,77.4%,–,104%,–,–,71.5%,56%,66.1%,62.5%,72%,51.1%,38.1%,20%,43.2%,82.4%
Cc1ccc(NC(=O)Nc2ccc(-c3cccnc3)cc2N2CCC(CO)CC2)cc1,5.68% (active),15.3%,11.3%,51.8%,-46.1% (active),4.73% (active),33.3%,9.36% (active),33.7%,55.5%,41%,81.2%,16.5%,81.2%,42.2%,-36.2% (active),34.7%,17.6%,17.1%,–
O=C1C(=O)c2ccc(Br)cc2-c2cc(Br)ccc21,105%,84.2%,-31.8% (active),83.7%,63.3%,92.4%,-24.6% (active),76.7%,87.7%,99.8%,34.1%,48.4%,114%,39%,58.1%,115%,10.1%,-31.4% (active),4.99% (active),–
O=C(Nc1ccc(Cl)cc1)Nc1ccc(Nc2nncc3ccccc23)cc1,32.4%,46.3%,18.3%,1.46% (active),7.12% (active),13.4%,33.6%,44.1%,18.9%,20.6%,26.4%,19%,32%,22.4%,20.6%,24.5%,13.1%,-1.61% (active),17.5%,–
O=C(O)c1ccc(NC(=O)c2cccc(Nc3ccnc(C(F)(F)F)c3)c2)cc1,106%,105%,–,105%,101%,108%,–,110%,–,–,106%,82%,–,103%,95.1%,106%,94.8%,93.4%,86.1%,106%
COc1ccc(Nc2nccc(N3CCN(c4c5ccc(Cl)cc5nc5ccc(OC)cc45)CC3)n2)cc1,44.6%,67.5%,–,57.9%,–,76.4%,–,105%,–,–,68.5%,47.5%,59.2%,57.8%,71.5%,62.9%,4.07% (active),-2.31% (active),21.1%,92.2%
O=C(O)c1ccc(NC(=O)c2ccc(Nc3ccnc(C(F)(F)F)c3)cc2)cc1,109%,98.7%,–,99.4%,101%,107%,–,106%,–,–,104%,84.5%,105%,98.9%,108%,105%,120%,94.5%,90%,99.7%
Nc1ccc(C2=Nc3cccc4cccc(c34)S2)cc1,98.5%,71.4%,91.8%,71.6%,88.9%,79.8%,91.8%,111%,87.5%,67.3%,94.2%,60.4%,88.3%,81.3%,75.7%,55.9%,68.4%,82.2%,57.5%,–
Nc1ccc(C2=NN(c3ccccc3)C(c3ccc(Cl)cc3)C2)cc1 (stereo not given),19.5%,72.8%,–,80.9%,–,89.5%,–,105%,–,–,76.9%,55.1%,74.2%,82.1%,80.9%,74.7%,64.2%,62.4%,2.52% (active),78.1%
Cc1cc(C(C)(C)c2cc(C)c(O)c(CN(C)C)c2)cc(CN(C)C)c1O,76.3%,90.1%,67.8%,80%,85.8%,75.5%,81.8%,79.2%,101%,92.3%,96.3%,59.4%,94.2%,86.2%,79.6%,69.5%,100%,87.4%,74.8%,–
N#CCCCCCn1c2ccccc2c2c3c(c4c5ccccc5[nH]c4c21)C(=O)N(O)C3=O,3.99% (active),29.4%,-46.2% (active),-3.49% (active),-97% (active),-35.7% (active),-81% (active),-2.36% (active),3.52% (active),46%,6.13% (active),-44.9% (active),22%,-81.6% (active),-59.9% (active),-76.3% (active),-1.67% (active),-21.3% (active),-9.51% (active),–
CC(C)C(=O)Cc1cnccn1,108%,102%,–,102%,109%,–,97%,116%,109%,99.4%,98.6%,90.8%,104%,108%,83.4%,101%,115%,123%,114%,102%
COc1ccc(Cn2c(NCCCN(C)C)nc(=O)n(Cc3ccc(F)cc3)c2=O)cc1,95.9%,81.4%,–,80.3%,97.8%,97%,–,100%,–,–,95.4%,63.6%,110%,105%,83.1%,95.6%,114%,84.9%,83.5%,104%
